Laboratory results: PubChem BioAssay (NCATS)
Records with an inconclusive call do not appear. The source made the active and inactive calls. Unless noted, calls follow the shape of the full dose curve.

Key:
[1] = AP1 Signaling Pathway (AID 357; active = well fitted curve in either direction with a large enough effect, not every such curve was filed as active;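 also: ME-180 reporter cells stimulated with EGF at its EC50 level; % is scaled to controls: 0 for no effect and ±100 for the full control effect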); conditions: ME-180 AP-1-bla reporter, EGF-induced, beta-lactamase ratio, 5 h; at 7.69 µM (top of the series) unless noted
Procedure, shortened: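 Modulation of EGF-driven AP-1 transcription was assessed with a beta-lactamase reporter in ME-180 cells. Compound and EC50 EGF were co-incubated 5 hours at 37 °C before 2.5-hour CCF4 loading at room temperature and dual-emission reading.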

[2] = target: Cytochrome P450 1A2 (Homo sapiens) (UniProt P05177); assay: p450-cyp1a2 (AID 410); also: potency is read from the fitted curve at half-maximal effect;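 as to activity change, negative = inhibition: -100% = full effect of reference inhibitor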
Procedure, shortened: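 Luminescent demethylation readout: Luciferin-ME (100uM, equal to Km) turned over by 20nM CYP1A2 for 60 min at room temperature after NADPH regeneration addition, following 10 min compound preincubation. Normalization used 57 uM furafylline as full inhibition.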

[3] = NFAT Signaling Pathway (AID 444; active = well fitted curve in either direction with a large enough effect, not every such curve was filed as active;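 also: carbachol stimulus at about its EC50 of 1 µM final; % is scaled to controls: 0 for no effect and ±100 for the full control effect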); conditions: Jurkat NFAT-bla M1, carbachol, beta-lactamase ratio, 5 h; at 7.69 µM (top of the series) unless noted
Procedure, shortened: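 Jurkat cells carrying an NFAT-driven β-lactamase reporter and co-transfected muscarinic M1 receptor were treated with compound plus carbachol (1 uM final, an EC50 level) for 5 h at 37 °C. CCF4 loading followed for 1 h at RT; 460/530 nm ratio gave %activity.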

[4] = Stat Signaling Pathway (AID 446; active = well fitted curve in either direction with a large enough effect, not every such curve was filed as active;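 also: ME-180 cervical cancer cells given 40 pM IL-6 alongside compound; SIE-controlled beta-lactamase reporter measured as 460/530 nm FRET emission ratio; % is scaled to controls: 0 for no effect and ±100 for the full control effect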); conditions: ME-180 SIE beta-lactamase reporter, IL-6 stimulated, 5 h; at 7.69 µM (top of the series) unless noted
Procedure, shortened: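 Overnight-plated ME-180 cells bearing a STAT Inducible Element beta-lactamase reporter; 5 h co-exposure to compound and 40 pM IL-6; values normalized to 300 pM IL-6 and 125 nM JAK inhibitor controls.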

[5] = target: Glucocorticoid receptor (Homo sapiens) (UniProt P04150); assay: GR-EFC Redistribution (AID 451); conditions: CHO-K1 GR-EFC translocation, beta-gal luminescence, 2 h; also: potency is read from the fitted curve at half-maximal effect
Procedure, shortened: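 CHO-K1 cells stably expressing nuclear-localized β-gal enzyme acceptor and GR fused C-terminally to the enzyme donor fragment; ligand-driven nuclear translocation restores β-gal by complementation. Compounds titrated up to 46 uM final, 2 h at 37 °C; luminescence read.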

[6] = target: Mitogen-activated protein kinase 10 (Mus musculus) (UniProt Q61831); assay: JNK3 AlphaScreen Assay (AID 530; active = well fitted curve in either direction with a large enough effect, not every such curve was filed as active;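 also: kinase came from lysate of stimulated human HepG2 cells; signal reports phosphorylation of biotinylated GST-cJun 1-79 at Ser73 with 10 µM ATP; % is scaled to controls: 0 for no effect and ±100 for the full control effect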)
Procedure, shortened: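 Phosphorylation of biotinylated GST-cJun(1-79) at Ser73 is measured by AlphaScreen proximity luminescence. Enzyme is JNK3 in HepG2 lysates activated with interleukin-1beta and tumor necrosis factor alpha; ATP is 10 uM final.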

[7] = target: 3',5'-cyclic-AMP phosphodiesterase 4B (Homo sapiens) (UniProt Q07343); assay: qHTS Assay for Inhibitors of PDE-IV (AID 607; active = well fitted activation curve with a large enough effect in the main read-out, with a control signal flat, not every such curve was filed as active; also: % of control where 0% means no effect)
Procedure, shortened: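 Live HEK293 cells with a modified cyclic nucleotide-gated (CNG) channel report intracellular cAMP via membrane-potential dye fluorescence (ex 535/em 590 nm). Endogenous PDE-IV was targeted. Compounds were tested at up to 22.9 uM final; RO 20-1724 100 uM served as control.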

[8] = target: Cytochrome P450 3A4 (Homo sapiens) (UniProt P08684); assay: qHTS Assay for Activators of Cytochrome P450 3A4 (AID 885; active = well fitted curve in the direction sought with a large enough effect; an effect the other way counts as inactive or inconclusive; also: nearly all actives have a fitted effect of over 65% in size; also: potency is read from the fitted curve at half-maximal effect)
Procedure, shortened: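 Using 20nM recombinant human CYP3A4 in potassium phosphate (200mM), substrate Luciferin-PPXE at 25uM, luminescent luciferin detection followed a 60-min RT NADPH reaction; data scaled to 57 uM ketoconazole.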

[9] = qHTS Assay for Lipid Storage Modulators (AID 1519); conditions: Drosophila S3 cells, BODIPY lipid droplet/cell ratio, laser cytometry, cells loaded with oleic acid; for activity change, negative = inhibition: at 57.5 µM (top of the series)
Procedure, shortened: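 Cells seeded at 5,000 per well were treated with compounds over a concentration series and loaded with oleic acid (400 uM, as added). Lipid droplet fluorescence (488 nm excitation, 500-530 nm channel) was read by laser-scanning cytometry and normalized to 20 uM Triacsin C.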

[10] = Primary qHTS for small molecule stabilizers of the endoplasmic reticulum resident proteome: Secreted ER Calcium Modulated Protein (SERCaMP) assay (AID 1508630; active = well fitted curve in the direction sought with a large enough effect; an effect the other way counts as inactive or inconclusive; also: % is scaled to controls: 0 for no effect and ±100 for the full control effect)
Procedure, shortened: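 The SH-SY5Y reporter protocol was run at 3 concentrations up to 38.3 uM (primary) or 11 concentrations (follow-up): 16 h compound, 100 nM thapsigargin for 4 h, then extracellular luciferase luminescence.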

[11] = target: Lysosomal acid glucosylceramidase (Homo sapiens) (UniProt P04062); assay: Glucocerebrosidase-p2 (AID 348; in the data active = potency below about 10 µM; also: potency is read from the fitted curve at half-maximal effect); conditions: purified GBA, blue fluorogenic substrate, 40 min
Procedure, shortened: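 Normal human glucocerebrosidase (0.2 nM) with blue fluorogenic substrate (80 uM final) in citrate/phosphate pH 5.9 with 10mM sodium taurocholate, 0.01% tween-20; 40 min RT, NaOH/glycine stop; fluorescence Ex 365/Em 440; AC50 from a titration from 0.6 nM upwards.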

[12] = target: Glucocorticoid receptor (Homo sapiens) (UniProt P04150); assay: GR-GFP Redistribution (AID 450;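 active = compounds whose dose series gives a full or clear partial fitted curve of increased nuclear translocation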; also: potency is read from the fitted curve at half-maximal effect); conditions: U2OS GR-GFP nuclear translocation, laser cytometry, 2 h
[13] = Confirmation and Secondary Assay for Modulators of Hemoglobin Beta Chain Splicing at IVS2 654 locus (AID 910; active = well fitted curve in the direction sought with a large enough effect; an effect the other way counts as inactive or inconclusive;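 also: per-well total GFP intensity by laser scanning cytometry after 2-day treatment; % of control where 0% means no effect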)
Procedure, shortened: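 HeLa cells stably carrying EGFP interrupted by mutant beta-globin IVS2-654 intron (CMV-driven) were treated with compound for 2 days at 37C; corrected splicing was scored as total peak GFP intensity per well (488 nm excitation, 500-520 nm emission).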

[14] = qHTS Assay for Identification of Small Molecule Agonists for Hypoxia Response Element Signaling Pathway (AID 914; active = well fitted activation curve with a large enough effect in the signal ratio, with a control signal flat, not every such curve was filed as active; the % refers to the signal ratio; also: potency is read from the fitted curve at half-maximal effect); conditions: ME-180 (cervical carcinoma) HRE-bla reporter, beta-lactamase ratio, CoCl2, 17 h; activation: stronger effect = higher value
Procedure, shortened: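 Compounds in a titration series were added to ME-180 reporter cells alongside an EC50 level of CoCl2. After 17 hours, beta-lactamase activity was read as the 460nm/530nm emission ratio of CCF4, giving AC50 values.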

[15] = Confirmation and Secondary Assay for Modulators of Hemoglobin Beta Chain Splicing at IVS2 705 locus (AID 930; active = well fitted curve in the direction sought with a large enough effect; an effect the other way counts as inactive or inconclusive;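 also: HeLa cells stably expressing the EGFP-705 splicing reporter; GFP fluorescence per well restored by corrected splicing of the IVS2-705 intron in EGFP; % of control where 0% means no effect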)
Procedure, shortened: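 Assay measures total GFP intensity per well in HeLa EGFP-705 cells after 2 days with compound; mis-splicing normally truncates EGFP, so fluorescence indicates corrected splicing.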

[16] = target: Cytochrome P450 2D6 (Homo sapiens) (UniProt P10635); assay: qHTS Assay for Inhibitors and Substrates of Cytochrome P450 2D6 (AID 891; active = well fitted curve in the direction sought with a large enough effect; an effect the other way counts as inactive or inconclusive; also: potency is read from the fitted curve at half-maximal effect; nearly all actives have a fitted effect of over 60% in size)
Procedure, shortened: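 Luminescent read-out of luciferin formed by 5 nM human CYP2D6 demethylating 30 uM Luciferin-ME EGE (Km level) over 60 min at room temperature after NADPH regeneration addition. Data normalized to full inhibition by 1.43 uM quinidine.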

[17] = target: Cytochrome P450 2C19 (Homo sapiens) (UniProt P33261); assay: qHTS Assay for Inhibitors and Substrates of Cytochrome P450 2C19 (AID 899; active = well fitted curve in the direction sought with a large enough effect; an effect the other way counts as inactive or inconclusive; also: potency is read from the fitted curve at half-maximal effect; nearly all actives have a fitted effect of over 60% in size)
Procedure, shortened: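 In 50mM KPO4, the reaction held 5nM enzyme and KM-level (10uM) Luciferin-H EGE; it ran 60 min at 37C after NADPH regeneration and a 10 min compound preincubation. Luminescence values were scaled to 57uM ketoconazole as complete inhibition.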

[18] = target: Ubiquitin carboxyl-terminal hydrolase 1 (Homo sapiens) (UniProt O94782); assay: Inhibitors of USP1/UAF1: Pilot qHTS (AID 504865; active = well fitted curve in the direction sought with a large enough effect; an effect the other way counts as inactive or inconclusive;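 also: rhodamine fluorescence freed from ubiquitin-rhodamine substrate followed over time; top concentration of the series differs between compounds; % is scaled to controls: 0 for no effect and ±100 for the full control effect; nearly all actives have a fitted effect of over 35% in size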)
Procedure, shortened: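 In 50mM HEPES pH 7.8 containing 0.5mM EDTA, 1mM TCEP, 0.1 mg/ml BSA and 0.01% Tween-20, 1nM USP1/UAF1 is exposed to compound for 15 min, then Ub-Rho (150nM final) is added and fluorescence is read over time.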

[19] = measured here: cell count channel max response
[20] = measured here: lipid channel max response

Lysosomal acid glucosylceramidase (Homo sapiens), sequence (P04062 whole entry, looked up): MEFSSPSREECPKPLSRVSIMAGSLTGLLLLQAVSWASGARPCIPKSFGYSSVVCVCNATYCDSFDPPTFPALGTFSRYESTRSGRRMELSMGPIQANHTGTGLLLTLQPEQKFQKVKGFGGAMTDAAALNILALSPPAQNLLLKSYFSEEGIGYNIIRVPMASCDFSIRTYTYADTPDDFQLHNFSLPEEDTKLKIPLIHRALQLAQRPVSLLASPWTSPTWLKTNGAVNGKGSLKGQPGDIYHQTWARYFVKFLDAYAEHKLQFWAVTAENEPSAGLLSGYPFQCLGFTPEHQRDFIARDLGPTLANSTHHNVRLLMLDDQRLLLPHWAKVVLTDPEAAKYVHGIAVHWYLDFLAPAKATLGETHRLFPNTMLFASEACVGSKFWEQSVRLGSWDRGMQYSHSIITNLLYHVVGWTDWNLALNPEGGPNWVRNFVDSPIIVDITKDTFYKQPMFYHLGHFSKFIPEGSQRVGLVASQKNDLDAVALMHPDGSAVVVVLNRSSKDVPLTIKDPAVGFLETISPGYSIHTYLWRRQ
3',5'-cyclic-AMP phosphodiesterase 4B (Homo sapiens), sequence (Q07343 whole entry, looked up): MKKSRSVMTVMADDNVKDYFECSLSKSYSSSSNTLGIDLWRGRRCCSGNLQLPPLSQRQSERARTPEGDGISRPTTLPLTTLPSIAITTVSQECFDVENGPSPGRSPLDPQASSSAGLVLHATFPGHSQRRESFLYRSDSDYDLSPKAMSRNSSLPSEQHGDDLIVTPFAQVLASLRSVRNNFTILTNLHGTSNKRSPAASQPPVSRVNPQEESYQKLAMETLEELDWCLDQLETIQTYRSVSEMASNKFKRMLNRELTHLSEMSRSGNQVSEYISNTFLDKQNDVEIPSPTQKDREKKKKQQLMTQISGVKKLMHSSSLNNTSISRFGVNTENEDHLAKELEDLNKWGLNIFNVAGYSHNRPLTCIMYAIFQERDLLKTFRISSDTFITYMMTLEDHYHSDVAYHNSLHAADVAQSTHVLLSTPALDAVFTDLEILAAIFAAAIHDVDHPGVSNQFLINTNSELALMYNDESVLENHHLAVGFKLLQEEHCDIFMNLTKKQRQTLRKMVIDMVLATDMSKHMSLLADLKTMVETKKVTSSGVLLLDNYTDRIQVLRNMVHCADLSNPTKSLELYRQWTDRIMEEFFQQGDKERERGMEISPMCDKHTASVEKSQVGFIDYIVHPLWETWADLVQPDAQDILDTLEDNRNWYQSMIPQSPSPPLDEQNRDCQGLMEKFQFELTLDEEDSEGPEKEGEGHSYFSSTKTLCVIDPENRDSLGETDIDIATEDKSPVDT
Glucocorticoid receptor (Homo sapiens), sequence (P04150 whole entry, looked up, the tested form may be a part): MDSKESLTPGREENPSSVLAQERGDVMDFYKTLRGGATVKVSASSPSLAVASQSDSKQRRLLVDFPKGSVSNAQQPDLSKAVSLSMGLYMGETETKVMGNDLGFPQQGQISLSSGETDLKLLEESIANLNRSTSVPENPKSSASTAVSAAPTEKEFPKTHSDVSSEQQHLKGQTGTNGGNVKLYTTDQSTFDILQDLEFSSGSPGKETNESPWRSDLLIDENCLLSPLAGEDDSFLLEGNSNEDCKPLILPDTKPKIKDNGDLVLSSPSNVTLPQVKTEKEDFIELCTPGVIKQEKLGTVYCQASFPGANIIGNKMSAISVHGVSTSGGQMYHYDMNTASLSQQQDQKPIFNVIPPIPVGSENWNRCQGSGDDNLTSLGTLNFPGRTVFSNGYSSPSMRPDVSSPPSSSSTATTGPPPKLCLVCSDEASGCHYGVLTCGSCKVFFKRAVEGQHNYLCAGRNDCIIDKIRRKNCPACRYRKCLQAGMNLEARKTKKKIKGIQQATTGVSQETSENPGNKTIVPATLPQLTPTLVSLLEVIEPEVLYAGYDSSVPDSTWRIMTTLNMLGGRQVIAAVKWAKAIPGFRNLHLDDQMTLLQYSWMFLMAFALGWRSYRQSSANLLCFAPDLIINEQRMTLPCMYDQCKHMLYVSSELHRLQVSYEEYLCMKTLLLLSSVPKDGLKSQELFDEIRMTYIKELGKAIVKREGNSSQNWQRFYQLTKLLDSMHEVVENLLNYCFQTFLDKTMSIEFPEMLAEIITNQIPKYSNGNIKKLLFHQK
Cytochrome P450 1A2 (Homo sapiens), sequence (P05177 whole entry, looked up): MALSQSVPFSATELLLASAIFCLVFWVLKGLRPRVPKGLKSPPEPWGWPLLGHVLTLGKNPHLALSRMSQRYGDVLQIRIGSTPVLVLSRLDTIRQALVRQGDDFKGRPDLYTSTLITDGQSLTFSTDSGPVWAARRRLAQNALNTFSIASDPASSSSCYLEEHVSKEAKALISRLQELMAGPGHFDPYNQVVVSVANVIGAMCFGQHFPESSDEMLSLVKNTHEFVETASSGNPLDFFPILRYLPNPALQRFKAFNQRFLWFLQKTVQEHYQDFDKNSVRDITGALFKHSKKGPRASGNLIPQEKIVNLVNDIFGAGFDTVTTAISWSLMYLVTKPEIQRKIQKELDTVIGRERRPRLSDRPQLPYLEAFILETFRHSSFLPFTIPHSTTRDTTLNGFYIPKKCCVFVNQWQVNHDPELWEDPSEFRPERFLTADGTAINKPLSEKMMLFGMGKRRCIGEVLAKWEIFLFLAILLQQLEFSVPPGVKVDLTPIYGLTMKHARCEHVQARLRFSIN
Cytochrome P450 3A4 (Homo sapiens), sequence (P08684 whole entry, looked up): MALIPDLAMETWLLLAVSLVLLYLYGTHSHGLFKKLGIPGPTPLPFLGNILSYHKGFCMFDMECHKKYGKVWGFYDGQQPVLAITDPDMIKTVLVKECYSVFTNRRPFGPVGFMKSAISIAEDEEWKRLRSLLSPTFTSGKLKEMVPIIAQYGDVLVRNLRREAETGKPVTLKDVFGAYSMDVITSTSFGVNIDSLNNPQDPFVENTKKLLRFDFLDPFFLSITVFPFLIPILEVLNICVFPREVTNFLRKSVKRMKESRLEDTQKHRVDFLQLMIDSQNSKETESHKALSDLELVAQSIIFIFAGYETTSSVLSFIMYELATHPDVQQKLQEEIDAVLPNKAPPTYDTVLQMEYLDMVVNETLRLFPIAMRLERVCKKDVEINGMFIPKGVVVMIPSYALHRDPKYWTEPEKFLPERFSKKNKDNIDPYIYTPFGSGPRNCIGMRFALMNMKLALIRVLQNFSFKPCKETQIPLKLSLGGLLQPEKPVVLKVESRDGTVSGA
Ubiquitin carboxyl-terminal hydrolase 1 (Homo sapiens), sequence (O94782 whole entry, looked up): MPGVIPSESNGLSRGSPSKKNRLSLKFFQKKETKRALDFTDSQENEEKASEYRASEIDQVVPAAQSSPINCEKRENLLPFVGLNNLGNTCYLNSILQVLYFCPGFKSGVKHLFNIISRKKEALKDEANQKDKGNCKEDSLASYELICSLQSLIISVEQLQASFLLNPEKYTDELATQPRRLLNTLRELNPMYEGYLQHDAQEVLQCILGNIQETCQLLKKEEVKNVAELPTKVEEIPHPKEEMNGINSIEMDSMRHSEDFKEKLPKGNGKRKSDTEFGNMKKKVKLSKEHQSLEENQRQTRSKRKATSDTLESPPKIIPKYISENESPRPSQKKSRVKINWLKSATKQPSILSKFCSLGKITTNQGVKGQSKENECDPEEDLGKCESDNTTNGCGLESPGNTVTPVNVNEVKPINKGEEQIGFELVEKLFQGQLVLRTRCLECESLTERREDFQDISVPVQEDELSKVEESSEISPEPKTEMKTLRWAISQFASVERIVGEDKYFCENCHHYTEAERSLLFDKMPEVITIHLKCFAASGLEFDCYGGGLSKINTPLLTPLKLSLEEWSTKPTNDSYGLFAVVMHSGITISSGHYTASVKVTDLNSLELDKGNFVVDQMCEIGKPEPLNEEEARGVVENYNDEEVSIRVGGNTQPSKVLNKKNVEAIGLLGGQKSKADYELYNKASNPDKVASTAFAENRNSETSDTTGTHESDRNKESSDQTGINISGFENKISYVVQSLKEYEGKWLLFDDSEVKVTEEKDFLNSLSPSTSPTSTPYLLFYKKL
Cytochrome P450 2C19 (Homo sapiens), sequence (P33261 whole entry, looked up): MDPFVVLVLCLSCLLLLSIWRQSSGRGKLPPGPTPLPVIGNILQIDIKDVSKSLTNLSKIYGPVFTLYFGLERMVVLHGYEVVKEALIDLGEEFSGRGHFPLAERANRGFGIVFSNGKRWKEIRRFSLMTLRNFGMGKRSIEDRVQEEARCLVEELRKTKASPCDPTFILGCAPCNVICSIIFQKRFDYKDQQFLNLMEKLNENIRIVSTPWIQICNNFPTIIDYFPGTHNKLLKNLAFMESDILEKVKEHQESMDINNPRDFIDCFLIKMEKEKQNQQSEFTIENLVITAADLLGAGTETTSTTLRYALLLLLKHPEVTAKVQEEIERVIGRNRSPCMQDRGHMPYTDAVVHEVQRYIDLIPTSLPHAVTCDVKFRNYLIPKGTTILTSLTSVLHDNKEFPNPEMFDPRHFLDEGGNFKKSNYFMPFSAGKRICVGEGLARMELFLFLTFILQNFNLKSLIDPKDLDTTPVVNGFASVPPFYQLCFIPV
Cytochrome P450 2D6 (Homo sapiens), sequence (P10635 whole entry, looked up): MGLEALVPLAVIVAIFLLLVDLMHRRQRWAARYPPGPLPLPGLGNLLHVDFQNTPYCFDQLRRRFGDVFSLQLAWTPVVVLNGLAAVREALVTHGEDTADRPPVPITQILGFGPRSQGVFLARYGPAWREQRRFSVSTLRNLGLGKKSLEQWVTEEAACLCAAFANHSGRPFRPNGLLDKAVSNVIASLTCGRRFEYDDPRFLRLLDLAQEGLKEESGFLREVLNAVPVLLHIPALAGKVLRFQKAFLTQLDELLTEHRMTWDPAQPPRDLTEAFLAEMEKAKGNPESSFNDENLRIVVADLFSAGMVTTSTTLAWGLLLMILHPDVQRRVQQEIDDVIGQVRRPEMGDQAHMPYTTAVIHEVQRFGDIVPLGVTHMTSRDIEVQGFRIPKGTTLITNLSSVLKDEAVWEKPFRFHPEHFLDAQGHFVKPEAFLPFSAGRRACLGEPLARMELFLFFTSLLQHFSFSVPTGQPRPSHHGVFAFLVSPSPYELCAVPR

N#Cc1cccc(NC(=O)N2CC[C@@]3(CCCN(C(=O)c4ccco4)C3)C2)c1
inactive: activity change, negative = inhibition [1] -2.67% | Potency [2] | activity change, negative = inhibition [3] 3.83% | activity, negative = inhibition [4] -1.84% | Potency [5] > 46 µM | Potency [6] | Potency [7] | Potency [8] | activity change, negative = inhibition [9] 6.04% | outcome [10]
4.12%: max response [9, 19]
14%: max response [9, 20]

COc1ccc(NC(=O)N2CC3(CCN(C(=O)c4csnn4)CC3)C2)cc1
inactive: activity change, negative = inhibition [1] 20.6% | Potency [2] | activity change, negative = inhibition [3] 16.7% | activity, negative = inhibition [4] -2.12% | Potency [5] > 46 µM | Potency [6] | Potency [7] | activity change, negative = inhibition [9] 6.22% | outcome [10]
7.84%: max response [9, 19]
18.1%: max response [9, 20]

COc1ccccc1CNc1ncnc2ccc(-c3c(C)noc3C)cc12
-3.01%: max response [9, 19]
inactive: Potency [11] > 11.4 µM | Potency [12] > 46 µM | Potency [5] > 46 µM | Potency [6] | Potency [8] | Potency [13] | outcome [15] | activity change, negative = inhibition [9] -5.34% | outcome [10]
-7.6%: max response [9, 20]
active: Potency [2] 7.94 µM | Potency [14] 1.26 µM

CCNc1ncc2nc(-c3ccc(OC)cc3)c(=O)n(Cc3cccc(OC)c3)c2n1
active: Potency [2] 15.8 µM
inactive: Potency [11] > 11.4 µM | Potency [12] > 9.22 µM | Potency [5] > 46 µM | Potency [6] | Potency [8] | activity change, negative = inhibition [9] -12% | outcome [10]
-29.7%: max response [9, 20]
-21.5%: max response [9, 19]

N#Cc1cccc(NC(=O)N2CCCC3(CCN(S(=O)(=O)c4ccccc4)CC3)C2)c1
1.48%: max response [9, 19]
inactive: Potency [11] > 11.4 µM | activity, negative = inhibition [4] -2.4% | Potency [5] > 46 µM | Potency [6] | Potency [7] | activity change, negative = inhibition [9] -3.45% | outcome [10]
-1.95%: max response [9, 20]

COC(=O)N1CCC2(CC1)CCN(C(c1ccccc1)c1ccccc1)CC2
12.4%: max response [9, 20]
5.65%: max response [9, 19]
active: Potency [8] 12.6 µM | Potency [16] 7.94 µM
inactive: Potency [11] > 11.4 µM | Potency [2] | Potency [5] > 46 µM | Potency [6] | Potency [7] | activity change, negative = inhibition [9] 2.35% | outcome [10]

O=c1c(-c2ccc(F)cc2)nc2cnc(N3CCOCC3)nc2n1-c1ccccc1
7.89%: max response [9, 19]
5.39%: max response [9, 20]
inactive: Potency [11] > 11.4 µM | Potency [12] > 9.22 µM | Potency [5] > 46 µM | Potency [6] | activity change, negative = inhibition [9] -4.64% | outcome [10]
active: Potency [14] 1.26 µM

Cc1noc(C)c1-c1ccc2ncnc(N(C)Cc3ccco3)c2c1
active: Potency [17] 5.01 µM | Potency [14] 1.58 µM
25.4%: max response [9, 20]
inactive: Potency [11] > 11.4 µM | Potency [12] > 46 µM | Potency [5] > 46 µM | Potency [6] | Potency [8] | Potency [13] | outcome [15] | activity change, negative = inhibition [9] 2.4% | Potency [18] | outcome [10]
23.8%: max response [9, 19]
